Activity calls are given as the source filed them. Rule for the calls: active = hit-call score of the fitted dose curve at least 0.9, where 1 is the maximum; inactive = score below 0.9.

The assay in a line: ATG_SREBP_CIS: Attagene CIS-FACTORIAL HepG2 Assay for human Sterol Regulatory Element Binding (SREBP) (AID 2282962). Conditions: HepG2 Attagene cis-factorial SREBP reporter, mRNA; actives raise or lower the signal. The procedure: ATG_CIS is a cell-based, multiplexed-readout assay that uses HepG2, a human liver cell line, with measurements taken at 24 hours after chemical dosing in a 24-well plate.ATG_SREBP_CIS is one of 52 assay component(s) measured or calculated from the ATG_CIS assay. It is designed to make measurements of mRNA induction, a form of inducible reporter, as detected with fluorescence intensity signals by Reverse transcription polymerase chain reaction (RT-PCR) and Capillary electrophoresis technology.Data from the assay component ATG_SREBP_CIS was analyzed into 1 assay endpoint. This assay endpoint, ATG_SREBP_CIS, was analyzed with bidirectional fitting relative to DMSO as the negative control and baseline of activity. Using a type of inducible reporter, measures of mRNA for gain or loss-of-signal activity can be used to understand the reporter gene at the transcription factor-level as they relate to the gene SREBF1. Furthermore, this assay endpoint can be referred to as a primary readout, because this assay has produced multiple assay endpoints where this one serves a reporter gene function. To generalize the intended target to other relatable targets, this assay endpoint is annotated to the dna binding intended target family, where the subfamily is basic helix-loop-helix leucine zipper.
Human liver HepG2 cells are transiently transfected with multiple reporter transcription units (MRTUs) in 6-well plates using FuGene 6 reagent (Roche; 3 ml FuGene/1 mg DNA). The MRTU constructs are regulated by a cis-regulating element (promoter). […] A major difference between the CIS and TRANS system is that in CIS activities of endogenous TFs are measured, whereas the TRANS assay evaluates changes in activities of exogenous, chimeric NR-Gal4 proteins. […] At the end of 24 hour incubation, total RNA was isolated using TriZol reagent (Invitrogen). The isolated RNA is then reverse-transcribed using oligo(dT) primer and Mo-MLV reverse transcriptase (Invitrogen) with DNAse I (Ambion) treatment for 30 min. The one-tenth of the produced cDNA was amplified by PCR using Taq DNA polymerase (Invitrogen) and two reporter sequence-specific primers. The PCR products were fluorescently labeled by primer extension with 6-arboxyfluorescein (6-FAM) 5'-labeled reporter sequence-specific primer (2 min at 95 C, 20 s at 68 C and 10 min at 72 C) and these products were digested with 5U of HpaI (New England Biolabs) for 2h at 37 C. The fragments were purified using Qiaquick PCR columns (Qiagen), analyzed on an ABI 3130xL genetic analyzer (Applied Biosystems) with peak positions identified by using a set of X-rhodamine (ROX)-labeled MapMarker1000 molecular weight standards (BioVentures). The raw capillary electrophoresis data was processed using Attagraph software (Attagene).
Consider `CNC(=O)Oc1cc(C)c(SC)c(C)c1`, for which the molecule was called inactive.

`CC1CCC(=O)O1` (stereo not given): the molecule was classed as inactive.

As for `CCCCCCCCCCCC#N`, the AC50 is 128 µM (active).

As for `CC(C)(C)C(=O)CCl`, the molecule was called inactive.

As for `CC(C)(O)C#N`, the result was inactive.

In the case of `O=C1C=CC(=O)C=C1`, the molecule was called inactive.

As to `O=[N+]([O-])O.O=[N+]([O-])O.[Cd]`, the molecule was called inactive.

`C=CCO`: the molecule was classed as inactive.

For the molecule `CCc1cccc(C)c1N(C(=O)CCl)[C@@H](C)COC`, the result was inactive.

On to `[Cl-].[Cl-].[Cl-].[Yb+3]`, for which the call was inactive.

On to `Nc1ccc(-c2ccc(N)c(N)c2)cc1N`, for which the call was inactive.

For the molecule `C=CCN(CC=C)C(=O)C(Cl)Cl`, the outcome was inactive.

For `O=C(CCN1CC1)OCC(CO)(COC(=O)CCN1CC1)COC(=O)CCN1CC1`, the molecule was classed as inactive.

Take `COc1cc(OC)c(OC)cc1C=O`: the molecule was classed as inactive.

As for `SCc1ccco1`, the outcome was inactive.

Consider `Oc1ccc(C2(c3ccc(O)cc3)c3ccccc3-c3ccccc32)cc1`, for which the concentration at half-maximal activity (AC50) was 13.6 µM (active).

As to `c1cc(OCC2CO2)ccc1Cc1ccc(OCC2CO2)cc1` (stereo not given), the AC50 was 33.4 µM (active).

As to `C=COCCCl`, the molecule was called inactive.

Turning to `C=CC(=O)OCCO`, the AC50 is 172 µM (active).

Consider `C=Cc1cccc(CCl)c1`, for which the result was inactive.

On to `CCCCCc1cc(O)cc(O)c1`, for which the call was inactive.

With `O=C(O)CCCc1ccc(N(CCCl)CCCl)cc1`, the call was inactive.

For `O=C(NCNC(=O)NC1C(=O)NC(=O)N1CO)NC1C(=O)NC(=O)N1CO` (stereo not given), the result was inactive.

`Nc1ccccc1C(=O)Oc1ccc2ccccc2c1`: the AC50 was 65.5 µM (active).

Take `Clc1ccc(-c2ccccc2)cc1`: the outcome was inactive.

For `Nc1ccc(Cl)c(Cl)c1`, the call was inactive.

Regarding `CCOP(=O)(OCC)Oc1ccc([N+](=O)[O-])cc1`, the result was inactive.

Regarding `CCC(C)c1cc(C(C)(C)C)cc(-n2nc3ccccc3n2)c1O` (stereo not given), the call was inactive.

Regarding `CN1C[C@H](C(=O)N[C@]2(C)O[C@@]3(O)[C@@H]4CCCN4C(=O)[C@H](Cc4ccccc4)N3C2=O)C=C2c3cccc4[nH]cc(c34)C[C@H]21`, the AC50 is 16.4 µM (active).

As to `Nc1cc(Cl)cc(Cl)c1`, the call was inactive.

Take `O=P(O)(Oc1ccccc1)Oc1ccccc1`: the result was inactive.

With `CCOP(=O)(OCC)OCC`, the molecule was called inactive.

As to `CC(C)CCCCCCCOP(=O)(Oc1ccccc1)Oc1ccccc1`, the AC50 was 27.2 µM (active).

`c1ccc(Nc2ccc3ccccc3c2)cc1`: the molecule was classed as inactive.

Consider `O=c1[nH]c(Cl)c(Cl)cc1Cl`, for which the call was inactive.

With `ClCCCCCCCl`, the outcome was inactive.

As for `CN(C)CCC#N`, the call was inactive.

In the case of `CNC(=N[N+](=O)[O-])NCC1CCOC1` (stereo not given), the molecule was classed as inactive.

With `Nc1ccc([N+](=O)[O-])cc1N`, the molecule was classed as inactive.

As for `O=[N+]([O-])O`, the call was inactive.

These data come from PubChem BioAssay (EPA / NIEHS).
